This is an account of results in PubChem BioAssay AID624330 (Southern Research Specialized Biocontainment Screening …, 2012).

Hit rate of the full screen: of about 340,000 compounds, about 2,100 (0.62%) were called active. The list is a sample of the results. Measured potencies and affinities stand elsewhere. Unmarked numbers belong to inactive results.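 How the source made its calls: active means first-screen hits whose inhibition reached a set limit at any dose in the follow-up dose series; inconclusive means inhibition above the set first-screen limit but never retested; inactive means the rest.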

The target of this assay is Rac GTPase-activating protein 1 (Homo sapiens) (UniProt Q9H0H5). Nature of the assay: blockers of MgcRacGAP-driven Rac1 GTP hydrolysis – biochemical, ADP Hunter fluorescence, primary and confirmatory, confirmation (AID 624330).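 Further: fluorescence reports GDP produced by GAP-driven GTP hydrolysis.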 The conditions noted are these: MgcRacGAP-stimulated Rac1 GTP hydrolysis, at 30 µM, active compounds read high, GST-tagged Rac1 F28L mutant substrate.
Chain of Rac GTPase-activating protein 1 (Homo sapiens) (Q9H0H5 whole entry, looked up): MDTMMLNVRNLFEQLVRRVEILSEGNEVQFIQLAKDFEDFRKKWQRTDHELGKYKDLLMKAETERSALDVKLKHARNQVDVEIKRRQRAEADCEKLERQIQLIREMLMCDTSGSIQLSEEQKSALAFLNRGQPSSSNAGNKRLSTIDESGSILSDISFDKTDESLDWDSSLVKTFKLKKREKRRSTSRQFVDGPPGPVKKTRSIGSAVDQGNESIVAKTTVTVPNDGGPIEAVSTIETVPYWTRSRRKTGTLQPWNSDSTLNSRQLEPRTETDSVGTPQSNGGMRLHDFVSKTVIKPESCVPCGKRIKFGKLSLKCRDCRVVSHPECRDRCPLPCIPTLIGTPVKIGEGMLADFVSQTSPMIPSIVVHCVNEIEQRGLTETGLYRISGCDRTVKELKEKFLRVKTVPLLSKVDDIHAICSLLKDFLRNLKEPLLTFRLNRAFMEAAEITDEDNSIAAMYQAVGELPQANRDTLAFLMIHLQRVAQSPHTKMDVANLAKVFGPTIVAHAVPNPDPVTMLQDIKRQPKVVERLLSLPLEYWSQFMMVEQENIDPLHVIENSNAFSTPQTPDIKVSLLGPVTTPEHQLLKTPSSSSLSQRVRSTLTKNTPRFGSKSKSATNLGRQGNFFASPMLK
Regarding `Cc1ccccc1NC(=O)N1CCCC1C(=O)NCc1cccs1` (stereo unspecified), the inhibition is 11.4%.
The result for `CC(=O)Nc1ccc(CN2CCc3c([nH]c4ccccc34)C2C(C)(C)C)cc1` (stereo unspecified) reads 6.78%; that for `CCCc1n[nH]c2c1/C(=N/O)CC(c1ccccc1)C2` (stereo unspecified), 12.8%; that for `COc1cc(C)c(S(=O)(=O)N2CCCC2)cc1C`, 4.75%.
In the case of `CN(Cc1ccccc1)C(=O)COC(=O)c1ccc(S(=O)(=O)N(C)C)cc1` it was 9.46%; in that of `O=C1C=C(c2ccccc2)C(O)(c2ccccc2)C1` (stereo unspecified), 4.42%; in that of `CC1CN(C(=O)CS(=O)(=O)Cc2ccc(Cl)cc2)CC(C)O1` (stereo unspecified), 6.85%.
In the case of `O=C(/C=C/Nc1ccc(F)cc1)c1ccc(Oc2ncccn2)cc1` it was 10.5%.
On to `CCCCNS(=O)(=O)c1ccc2nc(SCC(=O)Nc3sccc3C#N)[nH]c2c1`, for which the inhibition is 4.59%.
The result for `COC(=O)C1CCN(C(=O)Cc2ccc(OC)c(OC)c2)CC1` reads -0.01%.
In the case of `COc1ccc(Cc2nnc(NC(=O)Cc3cccs3)s2)cc1OC`, the inhibition is 4.75%.
Consider `O=C(Cc1cccs1)Nc1nnc(Cc2ccccc2)s1`, for which the inhibition is 22.3%.
In the case of `CC1=NNC(=O)C1CC(=O)N/N=C(\C)c1cccs1` (stereo unspecified) it was 3.05%; in that of `O=C(CCN1C(=O)c2cccc3cccc(c23)C1=O)Nc1ccccc1`, 2.77%; in that of `C=CCN1C(=O)CSC1=Nc1cccc(O)c1`, 3.76%.
The result for `COc1ccc(N=C2SCC(=O)N2c2ccc(OC)cc2)cc1` reads -0.28%; that for `CN1C(=O)CSC1=Nc1ccc(F)cc1`, 4.45%; that for `C=CCN1C(=O)CSC1=Nc1ccc(C(=O)O)cc1`, 6.53%.
In the case of `O=C(NCCN1C(=O)S/C(=C\c2ccccc2Cl)C1=O)C1=COCCO1` it was 3.87%; in that of `COc1cc2c(cc1OC)C(C)N(C(=S)Nc1ccccc1)CC2` (stereo unspecified), 7.46%; in that of `NC(c1ccncc1)c1ccc(Cl)cc1` (stereo unspecified), 13.9%.
With `COC(=O)c1cccc(N2CCCC2=O)c1`, the inhibition is 9.18%.
In the case of `COC(=O)c1cccc(N2C(=O)c3ccccc3S2(=O)=O)c1` it was 0.68%; in that of `O=C(O)c1cccc(N2CCCC2=O)c1`, 5.07%.
The result for `O=C(O)c1cccc(N2CCCC2)c1` reads 15.6%; that for `CCCN(CCC)Cc1c(C(=O)N/N=C/CCc2ccccc2)nnn1-c1nonc1N`, 11.3%.
The result for `Nc1ncc2c(n1)CCN(c1ccc([N+](=O)[O-])cc1)C2` reads 7.74%; that for `CC[C@H](C)[C@@H](C(=O)N1CCNCC1)n1cc([C@@H](N)CC(C)C)nn1`, 0.32%; that for `Cc1ccsc1/C=N/NC(=O)Nc1ccccc1`, 1.94%.
As to `O=C(O)c1cccc(N/N=C/c2cccc3ccccc23)c1`, the inhibition was 8.13%.
The result for `O=C(O)c1cccc(N/N=C/c2cn(-c3ccccc3)nc2-c2cccs2)c1` reads 3.09%; that for `CN(C)c1ccc(/C=N/Nc2cccc(C(=O)O)c2)cc1`, -3.06%.
The result for `CC(C)(C)c1ccc(/C=N/Nc2cccc(C(=O)O)c2)cc1` reads 6.23%; that for `O=C(O)c1cccc(N/N=C/c2ccc(-c3ccccc3)cc2)c1`, -7.28%; that for `CC(=O)c1ccc(NC(=O)CN2C(=O)NC3(CCc4ccccc43)C2=O)cc1` (stereo unspecified), 1.63%.
For `Cc1ccc(NC(=O)CN2C(=O)NC3(CCc4ccccc43)C2=O)cc1` (stereo unspecified), the inhibition was -6.82%.
The result for `CCOc1cccc(NC(=O)c2ccc(S(=O)(=O)N3CCCC3)cc2)c1` reads 3.15%; that for `O=S(=O)(c1ccccc1)c1nc(-c2ccco2)oc1NCCCN1CCOCC1`, 8.7%; that for `O=C(/C=C/c1ccc(Cl)cc1Cl)Nc1cccc(S(=O)(=O)NC2=NCCCCC2)c1`, 5.67%.
As for `Nc1cc(Cl)ccc1Oc1ccc(Cl)cc1`, the inhibition is 0.58%.
In the case of `Nc1cc(Cl)ccc1Oc1ccccc1` it was 11.6%.
In the case of `COc1ccc(C(=O)COC(=O)CNC(=O)c2ccccc2)cc1F` it was 4.02%; in that of `CCOC(=O)c1cnc(SCC(=O)Nc2cc(OC)ccc2OC)nc1N`, 3.73%.
The result for `CSCCC(NC(=O)c1ccccc1Cl)C(=O)NCc1ccncc1` (stereo unspecified) reads 6.71%; that for `CC1CCCN(CCOc2ccc(Br)cc2)C1` (stereo unspecified), 12%; that for `CC1CCCN(CCCOc2ccccc2-c2ccccc2)C1` (stereo unspecified), 18.1%.
With `O=C(/C=C/c1ccco1)NCC1CCCO1` (stereo unspecified), the inhibition was 19.1%.
The result for `CC(C)(C)C(=O)Cn1c(=O)n(-c2ccc(F)cc2F)c(=O)c2sccc21` reads 13.1%; that for `CNC(=S)N1N=C(c2ccc(C)cc2)CC1c1ccc(OC)c(OC)c1` (stereo unspecified), 2.99%; that for `COC(=O)C[C@H]1c2cc(F)ccc2S(=O)(=O)N1c1ccc(N(C)C)cc1`, 22.8%.
In the case of `CC(=O)C[C@H]1c2cc(C(F)(F)F)ccc2S(=O)(=O)N1c1ccc(N(C)C)cc1` it was 16.3%.
The result for `COc1ccc(-n2ncc3c2CC(C)(C)CC3NC(=O)CCn2cncn2)cc1` (stereo unspecified) reads 4.79%.
Take `COc1ccc(-n2c(=O)c3c(C)c(C)sc3n(Cc3cccc(F)c3)c2=O)c(OC)c1`: the inhibition is 9.42%.
The result for `CC(=O)Nc1ccc(NC(=O)Nc2ccccc2)cc1` reads -3.27%.
In the case of `CC(=O)Nc1ccc(NS(=O)(=O)c2ccccc2)cc1` it was 5.08%; in that of `Cc1cccc(NC(=O)CC(C)(C)C)c1`, 5.55%.
`Cc1ccc(S(=O)(=O)Nc2ccc(Nc3ccccc3)cc2)cc1`: the inhibition was 24.2%.
In the case of `CC(=O)Nc1cccc(NC(=O)c2ccccc2OCc2ccccc2)c1` it was 9.89%; in that of `CC(C)(C)CC(=O)Nc1ccc(C(N)=O)cc1`, 5.87%; in that of `O=C(Nc1ccccc1)c1ccccc1OCc1ccc(F)cc1`, 13.5%.
The result for `CC(=O)Nc1ccccc1` reads 3.65%; that for `COc1cc(-c2ccccc2)[nH]c(=S)n1`, 9.57%.
In the case of `CC(Sc1nc(=O)cc(N)n1CCc1ccccc1)C(=O)NCc1ccccc1` (stereo unspecified) it was 3.88%; in that of `COc1cccc(NC=C2C(=O)OC(C)(C)OC2=O)c1`, 6.91%; in that of `Cc1cc(C(=O)NNC(=S)NCC2CCCO2)cs1` (stereo unspecified), 9.6%.
With `COc1ccc2c(CC(=O)Nc3nc(C)cs3)coc2c1`, the inhibition was 7.58%.
The result for `Cc1ccc(C(=O)N(CC(=O)Nc2ccc(Cl)c(Cl)c2)Cc2ccco2)cc1` reads 2.86%; that for `O=C(CSc1nc(C(F)(F)F)cc(=O)[nH]1)N1CCCCCC1`, -0.68%; that for `CC(C)Cn1c(SCC(=O)c2ccc(Cl)s2)nnc1-c1ccco1`, 11.6%.
Take `CC1CC(C)CN(c2cc(=O)n(Cc3ccc(F)cc3)c(=O)[nH]2)C1` (stereo unspecified): the inhibition was 6.97%.
The result for `COc1ccc(NC(=O)CN(C)S(=O)(=O)c2cccs2)cc1` reads 16%; that for `CCOC(=O)c1nn(-c2ccccc2F)c(-c2ccccc2)c1C(=O)c1ccccc1`, 5.32%.
The result for `Cc1cccc(NC(=O)c2ccccc2C(=O)O)c1` reads 3.78%.
In the case of `O=C(O)c1ccccc1C(=O)Nc1ccc(Br)c(C(F)(F)F)c1` it was 8.86%; in that of `O=C(O)c1ccccc1C(=O)Nc1ccccc1`, -1.51%; in that of `O=C(Nc1ccc(Nc2ccccc2)cc1)C(Cl)Cl`, 25.5%.
`CC(OC(=O)COc1ccc(Nc2ccccc2)cc1)C(=O)N(C)c1ccccc1` (stereo unspecified): the inhibition was 24.6%.
The result for `CC(=O)c1ccc(NC(=O)C(C)OC(=O)COc2ccc(C#N)cc2)cc1` (stereo unspecified) reads 3.94%; that for `O=C(O)c1ccccc1-c1ccccc1C(=O)Nc1ccccc1`, 8.32%; that for `CC(C)C(=O)Nc1ccc(C(=O)c2ccccc2)cc1`, 4.76%.
Turning to `Cc1cccc(NS(=O)(=O)c2cccc(C(=O)N3CCCCCC3)c2)c1`, the inhibition was 7.68%.
In the case of `CCOc1ccc(NC(=O)c2cccs2)c([N+](=O)[O-])c1` it was 9.62%.
For the compound `COc1ccc(COC(=O)N/N=C/c2cccs2)cc1`, the inhibition is 0.62%.
In the case of `Cc1ccc(/C=C2/SC(=S)N(CCCC(=O)Nc3cc([N+](=O)[O-])ccc3O)C2=O)cc1` it was 3.56%.
In the case of `CCN(CC)CCNS(=O)(=O)c1ccc(Cl)cc1` it was 5.79%; in that of `Cc1cc2ncn(-c3ncnc4sc(C)c(C)c34)c2cc1C`, 6.72%; in that of `CC1CCN(C(=O)c2nc[nH]c2C(=O)O[C@H](C)c2ccccc2)CC1`, 9.03%.
In the case of `O=C(Nc1ccccc1)c1ccc(NC(=O)C2CC2)cc1` it was 3.78%; in that of `O=C(Nc1ccccc1)C1CCCCC1`, -3.44%.
As for `CC(=O)Nc1ccc(S(=O)(=O)Nc2nc3ccccc3nc2Nc2ccc(O)c(C(=O)O)c2)cc1`, the inhibition is 9.87%.
The result for `Oc1ccc(NCc2cccc(OCc3ccc(F)cc3)c2)cc1` reads 3.64%; that for `Oc1ccc(NCc2cccc(OCc3ccccc3)c2)cc1`, 9.79%; that for `CC(C)CC(=O)Nc1ccc(Nc2ccccc2)cc1`, 22.4%.
The result for `CC(=O)Nc1ccc(S(=O)(=O)Nc2nc3ccccc3nc2Nc2ccccc2)cc1` reads 4.86%; that for `CCCC(=O)Nc1ccc(Nc2ccccc2)cc1`, 22.6%.
In the case of `O=C(COC(=O)CNC(=O)c1ccccc1F)Nc1ccc2c(c1)OCO2` it was 4.84%.
As for `COC(=O)c1cc(Nc2cc(C)c3ccc(O)cc3n2)cc(C(=O)OC)c1`, the inhibition was 11.8%.
Regarding `COc1nc(-c2ccccc2)nc(C)c1CC(=O)O`, the inhibition is 9.59%.
As for `Cc1ccc(S(=O)(=O)/N=C(/c2ccc(F)cc2)N(C)C)cc1`, the inhibition is 8.12%.
The result for `COCCN(Cc1nc(C2(c3ccc(C)cc3)CCCC2)no1)C(C)C` reads -3.53%.
The result for `CCOc1ccc(N2C(=O)Nc3ccc(Br)cc3C2(O)C(=O)NCCCN(C)C)cc1` (stereo unspecified) reads 8.07%.

Usually inhibition stands for the drop in the measured response relative to a control, in per cent.
